Screening data (PubChem BioAssay)
Rows were chosen to be rich in hits. Some 5.3% of all compounds tested hit in one or more screens of this group.
Tau fibril ThT = blocks human tau fibril formation measured by thioflavin T. P10636. hit rate 2.1% among 270,000. recombinant tau K18 P301L, heparin-induced fibrillization, ThT fluorescence. Potency, µM (top dose mostly 57.4 µM), inactives show at the highest dose activity, negative = inhibition, usual class: inhibitors; also: potency is read from the fitted curve at half-maximal effect; nearly all actives have a fitted effect of over 55% in size
Target sequence (P10636 561-689 P618L limits assumed): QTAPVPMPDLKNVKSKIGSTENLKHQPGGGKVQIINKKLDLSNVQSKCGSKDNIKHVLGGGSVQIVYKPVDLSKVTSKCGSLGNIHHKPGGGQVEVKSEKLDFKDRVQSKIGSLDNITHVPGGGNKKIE
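In this qHTS, human K18 P301L tau is incubated with compound and heparin for 6 hr at 37 C, and Thioflavin T fluorescence then reports fibril load.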
FBPA coupling cs = inhibits coupling enzyme system, counter-screen for aldolase hits; coupling enzyme system counterscreen, AmpLite Red fluorescence; activity change, negative = inhibition, % at 58.2 µM, hits read low; hit rate 0.67% among 290,000; AID 2472; in the data active = activity change below about -30%
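Coupling enzymes only (glyceraldehyde-3-phosphate) + compound, at 57.5 uM final, 10 min RT; add substrate/coupling/AmpLite Red mix, 20 min RT; fluorescence ex 525/em 598 nm. Actives flag coupling-system interference.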
Tau fluor cs = counter-screen for tau fibril formation inhibitors. hit rate 0.93% among 280,000. tau K18 P301L (four-repeat tau fragment) Alexa594 fluorescence, heparin fibrillization. Potency, µM (top dose mostly 57.7 µM), inactives show at the highest dose activity change, negative = decrease; also: potency is read from the fitted curve at half-maximal effect; nearly all actives have a fitted effect of over 55% in size
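Human K18 P301L tau (15 uM unlabeled plus 0.24 uM Alexa 594-labeled, final) in 100 mM sodium acetate pH 7 was mixed with compound and 20 uM heparin and incubated 6 hr at 37 C.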
Tau fibril FP = inhibitors of human tau fibril formation; K18 P301L tau heparin fibrillization, Alexa594 FP, 6 h; Potency, µM (top dose mostly 57.7 µM), for inactives: at the top dose activity, negative = inhibition, actives largely listed as inhibitors; hit rate 0.39% among 280,000; AID 1468; also: potency is read from the fitted curve at half-maximal effect; nearly all actives have a fitted effect of over 55% in size
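K18 P301L tau (15 uM unlabeled/0.24 uM Alexa 594-labeled, final) + compound + heparin 20 uM final; 100 mM NaOAc pH 7; 6 hr 37 C; ThT 30 uM final added, 1 hr RT; FP ex 555/em 632 nm.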
JMJD2E inh = JMJD2E (human) inhibition. B2RXH2. JMJD2E catalytic domain, FDH-coupled NADH fluorescence (FDH is formaldehyde dehydrogenase). Potency, µM (doses to about 57.1 µM), for inactives: top-dose activity change, negative = inhibition, most hits filed as inhibitors. hit rate 1.6% among 230,000; active = well fitted inhibition curve with a large enough effect, not every such curve was filed as active; inconclusive = small, poorly fitted or top-dose-only effect, or another doubt; inactive = no such curve, though single readings can be large or run the other way;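 also: potency is read from the fitted curve at half-maximal effect; 0% = wells with enzyme and -100% = buffer wells without enzyme; nearly all actives have a fitted effect of over 50% in size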
Target sequence (B2RXH2 1-337 limits assumed): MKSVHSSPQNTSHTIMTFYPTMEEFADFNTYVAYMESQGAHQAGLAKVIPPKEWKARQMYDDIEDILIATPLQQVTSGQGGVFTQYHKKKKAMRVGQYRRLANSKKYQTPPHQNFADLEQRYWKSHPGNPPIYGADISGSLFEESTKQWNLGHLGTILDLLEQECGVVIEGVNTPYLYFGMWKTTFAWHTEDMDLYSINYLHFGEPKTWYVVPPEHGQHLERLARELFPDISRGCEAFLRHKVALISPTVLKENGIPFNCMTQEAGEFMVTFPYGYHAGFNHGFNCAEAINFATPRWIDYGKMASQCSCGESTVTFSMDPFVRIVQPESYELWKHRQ
Sfp PPTase inh = inhibitors of Bacillus subtilis Sfp phosphopantetheinyl transferase | Q9F4F7 | Biochemical Sfp PPTase activity, qHTS | Potency, µM, for the others: largest response in the series, negative = inhibition, most hits filed as inhibitors | hit rate 3.5% among 310,000;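 also: the enzyme is Sfp with the accession as filed and its product quenches rhodamine fluorescence; potency is read from the fitted curve at half-maximal effect; 0% = enzyme reaction without inhibitor and -100% = no enzyme wells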
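Fluorescence-quenching assay with 15 nM Sfp, 5 uM rhodamine-CoA and 12.5 uM BHQ-2-labelled ybbR peptide in pH 7.6 Hepes/MgCl2 buffer. Enzyme was pre-incubated with compound for 15 min at room temperature. Rate was taken from the 30-min fluorescence change (525/598 nm).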
* hit, by the source's call; ? = inconclusive; . = not tested or not shown; ! = a repeat was not active; [ ] = remark or other dose. Unless noted, calls follow the shape of the dose curve; as a rule, active = well fitted curve in the direction sought with a large enough effect; inconclusive = small, poorly fitted or top-dose-only effect, or another doubt; inactive = no such curve, though single readings can be large; an effect the other way counts as inactive or inconclusive. Unless noted, % is scaled to controls: 0 for no effect and ±100 for the full control effect.

SMILES | Tau fibril ThT | FBPA coupling cs | Tau fluor cs | Tau fibril FP | JMJD2E inh | Sfp PPTase inh
COc1ccc(NS(=O)(=O)c2ccc3[nH]c4c(c3c2)CCCCCC4)cc1 | 15% | . | 5µM*[quencher] | 0% | . | .
CC(Sc1nnc(Nc2ccccc2)s1)C(=O)NC1CCCc2ccccc21 (stereo not given) | 8% | 2 | 1% | 5% | 5% | -10%
COc1ccccc1NS(=O)(=O)c1cc(NC(=O)Nc2ccccc2)ccc1N1CCCCC1 | 17% | -1 | ? | 22µM* | ? | ?
COc1ccc(C(=S)N2CCN(C)CC2)cc1Br | ? | 4 | 0% | -4% | 5% | 4%
c1ccc(-c2csc(Nc3ccc4c(c3)OCCO4)n2)cc1 | 13µM* | 2 | 14µM*[quencher] | -6% | -6% | ?
CCCCCn1c(=N)n(CC(O)COc2ccccc2OC)c2ccccc21 (stereo not given) | 3% | -7 | -5% | -3% | -6% | 25µM*!
CSc1nc(Nc2ccc(C)cc2C)cc(-c2ccccc2)n1 | -6% | . | ? | ? | . | .
Cc1cccc2c(N=Nc3ccccc3)c(O)[nH]c12 | . | -2 | . | . | . | 7%
Cc1ccc(-c2ccc(C(=O)NCc3ccccc3)o2)c2ccccc12 | -21% | 2 | -18% | 4% | ? | ?
Cn1c(=O)n(C)c2cc(/C=N/NC(N)=S)ccc21 | -8% | -1 | -4% | -8% | ? | 32µM*
CCCCN(Cc1cc2cc(C)ccc2[nH]c1=O)C(=O)c1cccc(Cl)c1 | -1% | . | 4% | -4% | . | .
Cc1cc(C)n(-c2cc(Cl)ccc2[N+](=O)[O-])n1 | 5% | -8 | 8% | -5% | 6% | 12%
C=CCN1C(=O)/C(=C/c2ccc(OC(C)=O)c(OCC)c2[N+](=O)[O-])SC1=S | 4% | -18 | 0% | 1% | -3% | 16µM*
CN1C(=O)/C(=C2/C=CC=CN2C)OC1=S | ? | 0 | -1% | -5% | 0% | 56µM*
NC(=O)C(=CNc1nc(-c2ccc(Cl)c(Cl)c2)cs1)C(N)=O | 16µM* | -18 | 16µM*[quencher] | -9% | 7.9µM* | 22µM*
COc1cccc(-c2nccc(N(C)Cc3ccco3)n2)c1 | . | 0 | . | . | . | ?
O=C1/C(=C/c2ccc(F)cc2)CCC1C1CCCC1 (stereo not given) | -10% | 1 | -5% | -2% | 4% | 0%
COc1ccc(NC(=O)CSc2nc(-c3cc(OC)c(OC)c(OC)c3)[nH]c2-c2ccc(F)cc2)cc1 | ? | . | 7.1µM*[quencher] | 9% | . | .
Cc1cc(/C=N/NC(=O)c2cccc(N(C)C)c2)c(C)n1-c1cc(C(=O)O)cc(C(=O)O)c1 | ? | 0 | -9% | -3% | 25µM* | -6%
c1ccc(N2CCN(Cc3ccsc3)CC2)nc1 | -2% | 1 | 5% | -2% | -9% | -13%
Nc1nc(-c2ccc(Cl)cc2)nc(-c2ccc(Cl)cc2)n1 | 0% | 1 | -11% | -7% | -2% | 4%
Cn1c(C(=O)c2ccccc2[N+](=O)[O-])nc2ccccc21 | 1% | -30* | -5% | -2% | -6% | 2%
OC(COc1ccc(Cl)c2ccccc12)CN1CCN(c2ccccn2)CC1 (stereo not given) | ? | -3 | ? | -8% | ? | 79µM*
N#C/C(=C\c1ccc(F)cc1)C(=O)NCC1CCCO1 (stereo not given) | -2% | . | -2% | -2% | . | .
Cc1ccc(S(=O)(=O)Nc2ccc(O)c(Sc3ncn[nH]3)c2)cc1 | -5% | -10 | -2% | 2% | -3% | 9%
COc1cnn(-c2ccccc2)c(=O)c1SCc1ccc(Cl)cc1Cl | -11% | -1 | -15% | -6% | -3% | ?
Cc1cc(C)n(-c2nnc(C)n2/N=C/c2cc(Br)ccc2OCc2ccccc2)n1 | ? | -3 | -1% | -1% | -14% | 28µM*
O=C1c2ccccc2-c2n[nH]c(=O)c3ccc(N4CCCCC4)c1c23 | 14µM* | -4 | ? | -3% | 2% | -9%
O=c1oc(-c2ccc([N+](=O)[O-])cc2)nc2ccc(O)cc12 | 13µM* | -2 | ? | -6% | 5% | -4%
CCCCC[C@H](O)/C=C/[C@@H]1[C@@H](C/C=C\CCCC(=O)OC)[C@@H](O)C[C@H]1O | -12% | -5 | -3% | 9% | 4µM* | 25µM*
